Assay outcomes as filed in PubChem BioAssay.
An excerpt weighted towards active compounds, which were near 11% of everything screened.
HCV inhibitor: HCV inhibition | Huh7.5.1 HCVcc-Cre infection, luciferase reporter, 44 h | Potency, µM (series often up to 41.8 µM), most hits filed as inhibitors | actives 3.4% (n = 340,000) | AID 651820
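Infectious HCVcc-Cre (~0.5 moi) was added to cells just after compound, with cells seeded 4 h earlier at 1,000 per well. Luciferase activity after 44 h culture reported infection; substrate was incubated 15 min at room temperature before reading.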
Vaccinia mCherry: inhibitors of vaccinia virus infection (mCherry reporter signal) | Vaccinia virus mCherry reporter infection, fluorescence | Potency, µM (series often up to 36.5 µM), hits mostly inhibitors | actives 0.63% (n = 310,000) | AID 720579; calls by dose curve; tested in A549 cells; note: nearly all actives have a fitted effect of over 35% in size
Pf growth 48h: inhibits P. falciparum growth in the first generation, 48 h | Potency, µM (doses to about 28.7 µM), usual class: inhibitors | AID 504832 | P. falciparum luciferase growth in erythrocytes, 48 h | actives 5.9% (n = 310,000)
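Luciferase-expressing parasites in RBCs, 2% Hct / 0.1% parasitemia final; RPMI 1640 + 0.5% Albumax; 37 C, 5% CO2, one generation; luminescence read-out, lower signal = inhibition.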
VACV Venus inh: vaccinia inhibition (Venus reporter). actives 0.46% (n = 330,000). Potency, µM (doses to about 36.5 µM), most hits filed as inhibitors. AID 720580. Vaccinia virus Venus reporter expression, fluorescence; calls by dose curve; tested in A549 cells; note: nearly all actives have a fitted effect of over 30% in size
NS1 inh: influenza NS1 inhibition; Potency, µM (doses to about 46.1 µM); actives 0.4% (n = 270,000); calls by dose curve; note: actives are rising curves; nearly all actives have a fitted effect of over 50% in size
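Read-out: OD600 growth recovery of NS1-expressing budding yeast. Cells grown overnight at 30C in -URA glucose medium, washed, resuspended and diluted 1:100 in 2% galactose assay medium, pH 6.0. Same strain lacking NS1 served as positive control.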
Pf growth 96h: inhibits malaria parasite growth, 96 h; P. falciparum luciferase reporter growth, 96 h; Potency, µM (top dose mostly 28.7 µM), actives largely listed as inhibitors; actives 6.9% (n = 320,000); AID 504834
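Luminescence readout: decreased luciferase signal marks inhibited growth of reporter-expressing P. falciparum in infected red cells (2% hematocrit, 0.05% parasitemia final), exposed to compound two generations (96 h, 37 C, 5% CO2).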
Numbers stand for hits; 0 = inactive; ? = inconclusive; - = no result given; ! = a repeat was not active; [ ] = another dose, or the depositor's remark. Unless noted, calls come from the whole dose curve; as a rule, active = well fitted inhibition curve with a large enough effect; inconclusive = small, poorly fitted or top-dose-only effect, or another doubt; inactive = no such curve, though single readings can be large or run the other way.

SMILES | HCV inhibitor | Vaccinia mCherry | Pf growth 48h | VACV Venus inh | NS1 inh | Pf growth 96h
CCc1ccc(C(=O)/C=C/Nc2ccc(S(=O)(=O)Nc3cnc4ccccc4n3)cc2)cc1 | 0 | 0 | 0 | 0 | 0 | 0
CN(C)CCNc1ncnc2c1cnn2-c1cccc(Cl)c1 | - | 0 | - | 0 | - | -
CCCCn1c(S(=O)(=O)O)nc2ccccc21 | 0 | 0 | 0 | 0 | 0 | ?
CCCCn1cnc2c(c(-c3ccccc3)c(-c3ccccc3)n2Cc2ccco2)c1=N | 0 | 0 | 4.15µM | 0 | 0 | 2.33µM
CCN1C(=O)CC(N2CCN(c3ccc(C(=O)c4ccccc4)cc3)CC2)C1=O (stereo not given) | ? | - | ? | ? | 0 | -
O=C(NCCN1CCN(C(=O)NC2CCCCC2)CC1)NC1CCCCC1 | 0 | - | 0 | 0 | 0 | 13.1µM
CC(=O)Nc1ccc(NC(=O)Cc2sc(C)nc2-c2ccc(C)cc2)cc1 | 0 | 0 | 0 | 0 | 0 | ?
O=C1CC(O)(c2ccccc2)C(c2ccccc2)=C1c1ccccc1 (stereo not given) | 0 | 0 | 10.4µM | 0 | - | 11.7µM
COc1ccc(-c2ccc(-c3noc(-c4ccc(OC)c(OC)c4)n3)c(OC)n2)cc1 | - | - | 0 | - | 0 | -
O=C(COC(=O)c1cc(S(=O)(=O)N2CCOCC2)cs1)c1ccccc1 | 0 | - | 0 | - | 0 | 9.3µM
O=C(Cn1ncc2c(=O)oc3ccccc3c21)NC1CC1 | 0 | 0 | 0 | 0 | 0 | ?
O=C(CCCOc1ccccc1)N1CCN(S(=O)(=O)c2ccc(Cl)cc2)CC1 | 0 | 0 | 11.7µM | 0 | - | 0
COC(=O)[C@H](Cc1ccccc1)N(Cc1ccccc1)S(=O)(=O)N(Cc1ccccc1)[C@@H](Cc1ccccc1)C(=O)OC | 0[8.37 µM] | ? | - | 0 | - | -
CC(C)(C)C(=O)Nc1nc2c(c(=O)[nH]1)CCCC2 | 0 | 0 | 9.3µM | 0 | - | 0
CCOCC(=O)Nc1nc2ccc(C)cc2s1 | 0 | - | 0 | 0 | 0 | 0
CCOC(=O)CSc1nc2ccc(NC(=O)c3ccc(Cl)cc3)cc2s1 | - | 0 | - | 0 | - | -
Cc1cccc(C)c1OCc1nnc(NC(=O)CSc2ccc(Cl)cc2)s1 | 0 | 0 | 0 | 0 | 0 | ?
CCCCCc1c(C)nc(NCc2ccccc2)[nH]c1=O | - | 0 | 2.1µM | 0 | 0 | -
COc1cc(S(=O)(=O)Nc2ncccc2C)c(OC)cc1Cl | 0 | - | 0 | 0 | 0 | -
Cn1cc(NC(=O)c2cc(NC(=O)c3cc(NC=O)cn3C)cn2C)cc1C(=O)NCCC(=N)N | - | - | 3.4µM! | - | 0 | ?
CN(C)CCOC(=O)c1cn(Cc2ccccc2)c2ccccc12 | 0 | - | 0 | 0 | 0 | -
COc1ccc(C2c3ccc(O)cc3Oc3ncn(CCN4CCOCC4)c(=N)c32)cc1OC (stereo not given) | 0 | 0 | ? | 0 | 0 | ?
COC(=O)c1cc2occc2n1Cc1nc(-c2ccccc2Cl)oc1C | 0[8.37 µM] | ? | 0 | 0 | 0 | 11.7µM
O=C(CSc1nc2ccc(NC(=O)CSc3nnnn3Cc3ccccc3)cc2s1)Nc1ccccc1 | 0 | - | 13µM | - | 0 | ?
CCOc1ccccc1NC(=O)CN1C(=O)C(=O)N(Cc2ccco2)C1=O | 0 | 0 | 12µM | 0 | - | 0
SMILES | HCV inhibitor | Vaccinia mCherry | Pf growth 48h | VACV Venus inh | NS1 inh | Pf growth 96h
O=C(C1CCCN(S(=O)(=O)c2cccc3nsnc23)C1)N1CCN(c2ccccn2)CC1 (stereo not given) | ? | 0 | 11.7µM | 0 | 0 | 0
CC(=O)c1ccc(N2CCN(c3ncc(C(F)(F)F)cc3Cl)CC2)cc1 | 0 | - | - | 0 | 0 | ?
CC[C@H](C)[C@@H](C(=O)NCCCCCCCCCCC(=O)N1CCNCC1)n1cc(CCCCN=C(N)N)nn1 | 0 | 0 | 2.9µM | 0 | - | 2.3µM
Nc1nc(N)c2c(OCc3ccc(C(F)(F)F)cc3)cccc2n1 | - | 10µM | - | 10µM | - | -
CCOC(=O)c1cnc(-n2nc(C)cc2C)nc1Nc1ccc(N(C)C)cc1 | ? | - | 5.2µM | - | 0 | 3.3µM
COc1ccccc1CN(Cc1cc2cc(C)ccc2[nH]c1=O)Cc1nnnn1CC1CCCO1 (stereo not given) | 0 | 0 | 7.38µM | 0 | 0 | 10.4µM
COc1ccc(C(=O)NNC(=O)c2cccc(F)c2)cc1 | 0 | 0 | 0 | 0 | 0 | 0
CCCCn1nc2cc(C(=O)NCc3ccccc3OC)ccc2c1OCC | 3.55µM | 0 | ? | 0 | 0 | ?
O=C(CCCN1C(=O)C(c2ccccc2)Oc2cccnc21)NCCc1ccc(Cl)cc1 (stereo not given) | ? | - | ? | - | 0 | 9.3µM
COc1ccc(-c2nc(N)ncc2-c2csc(C)n2)c(O)c1 | ? | 0 | 0 | 0 | 0 | ?
COc1cc(NC(=O)C(CCS(C)(=O)=O)N2Cc3ccccc3C2=O)cc(OC)c1OC (stereo not given) | - | 0 | - | 0 | - | -
O=C(CSc1cccc[n+]1[O-])CSc1cccc[n+]1[O-] | 0 | ? | 9.3µM | 0 | 0 | 0.19µM
O=C(c1coc2ccc(O)cc12)C1CC1 | 0 | 0 | 0 | 0 | 0 | 8.3µM
O=C(Nc1ccc(F)cc1)Nc1nnc(Cc2ccccc2F)s1 | 0 | 0 | ? | 0 | 0 | 10.4µM
CCN(CC)C(=O)COc1coc(CN2CCN(c3ccc(F)cc3)CC2)cc1=O | 0 | 0 | 0 | 0 | 0 | ?
Cc1cccc(C)c1Nc1nnc(SCC(=O)NC2CCS(=O)(=O)C2)s1 (stereo not given) | 0 | 0 | 0 | 0 | 0 | 0
Cc1c(C(=O)Nc2ccc(Cl)cc2)c2ccccn2c1CCc1ccncc1 | 0 | - | ? | - | 0 | 9.3µM
O=C(OCc1cc(Cl)ccc1OC(F)F)c1cncc(Br)c1 | 0 | 0 | 0 | 0 | - | 0
CSc1nc(O)c(/C=C2\C=Nc3ccccc32)[nH]1 | ? | 0 | 0 | 0 | 0 | 0
Oc1ccccc1/C=N/NC(=S)NC1CC2C=CC1C2 (stereo not given) | 0 | 0[7.34 µM] | ? | 0[7.34 µM] | 0 | 0.93µM
C=CCCC(=O)N1CCCC(Cc2cccc(Cl)c2)(C(=O)OCC)C1 (stereo not given) | ? | 0 | 0 | 0 | 0 | 12µM
CN(C)C1=NC[C@H](Cc2ccccc2)N1CCCC1CCCCC1 | 3.98µM | ? | 7.38µM | 0 | - | 5.22µM
Cc1cccc(CN2C(=O)N/C(=C/c3ccc(C)s3)C2=O)c1 | ? | - | - | ? | 0 | 3.29µM
COc1ccccc1CNc1nc(NCc2ccccc2)nc2ccsc12 | - | 0 | - | ? | - | -
O=C(CSc1nc2[nH]ncc2c(=O)n1-c1ccccc1)NCCc1ccccc1 | 0 | 0 | 0 | 0 | - | 0
CC(=O)NC(c1ccccc1)c1cc([N+](=O)[O-])c2cccnc2c1O (stereo not given) | ? | ? | ? | ? | - | 0
Nc1ncnc2oc(-c3ccco3)c(-c3ccco3)c12 | 11.2µM | 0 | 0 | 0 | ? | ?
COc1ccc(/C=C2/CSC/C(=C/c3ccc(OC)c(OC)c3)C2=O)cc1OC | ? | 2.5µM | - | ? | - | -
COc1ccc(CNC(=O)CN2c3ccccc3S(=O)(=O)c3ccccc32)cc1 | 0 | 0[7.34 µM] | 0 | 0[7.34 µM] | 0 | 0
CCN1CCN(C(=S)Nc2ccc3nc(N4CCN(C)CC4)cc(C)c3c2)CC1 | ? | 0 | ? | 0 | 0 | 0
